Our source for the growth values is PubChem BioAssay (NCI).

What all share (test): NCI-60 one-dose screen, 48 h (100 = growth as untreated, 0 = no growth, -100 = all killed)
Common to all, as to conditions: 10 µM unless noted

The subject of assay [1] is NCI-H322M lung.
Assay [2] relates to HOP-62 NSCLC.
For assay [3], the system named is NCI-H460 lung.
Assay [4] deals with HOP-92 NSCLC.
In assay [5] the test system is NCI-H522 lung.
Assay [6] deals with A549/ATCC NSCLC.
The subject of assay [7] is 786-0 renal.
Assay [8] concerns COLO 205 colon.
Assay [9] deals with DU-145 prostate.
In assay [10] the test system is K-562 leukemia.
Assay [11] relates to MALME-3M melanoma.
The subject of assay [12] is MDA-MB-231 breast.
For assay [13], the system named is RXF 393 renal.
Assay [14] deals with SF-268 CNS.
Assay [15] relates to SF-295 CNS.
Assay [16] has as its system SF-539 CNS.
The test system of assay [17] is UACC-257 melanoma.
Assay [18] relates to M14 melanoma.
For assay [19], the system named is HCT-15 colon.

This is part of a sample that, as a whole, favours compounds with a hit. Of some 83,000 tested, about 20% had one in any assay.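 In brief: 96-well plates, 48 h treatment, single concentration, percent growth endpoint.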 Unmarked numbers belong to inactive results. Activity calls are given as the source filed them. The calls were made as follows: active = growth percent below 10; inactive = the rest.

For `O=C(c1ccc(Cl)cc1)C1[C@H](c2ccc(Cl)cc2)[C@@H](c2ccccc2)NC12C(=O)Nc1ccc(Br)cc12` (stereo partly specified), the growth in assay [1] is 56.2%; in assay [2], 58.6%; in assay [3] it was 8.65% (active); in [4] it was -1.5% (active); in assay [5], 66%; in assay [6], 29.2%. Further, the growth in assay [7] is 24.6%; in [8], 55.9%; in [9] it was 46.8%; in assay [10], 17%; in assay [11], 62.7%; in [12], 37.2%. Further, the growth in [13] was 6.62% (active); in [14], 34.3%; in assay [15] it was 35.4%; in assay [16] it was 59.5%; in [17], 57.7%; in assay [18] it was 27.2%. Also, in [19], the growth is 24.6%.
With `NS(=O)(=O)c1cccc(Nc2nc(SCC(=O)c3ccc([N+](=O)[O-])cc3)nc3ccccc23)c1`, the growth in assay [2] is 71.9%; in assay [3], 36.3%; in [4], 52%; in assay [5] it was 19.3%; in assay [6], 70.6%; in assay [7], 44.6%. The growth in [8] was 83.1%; in [9], 42.8%; in assay [10], 19.7%; in [11], 58.6%; in assay [12], 55.6%; in assay [13], 57%. In addition, the growth in assay [14] was 54.5%; in assay [15] it was 36.8%; in assay [16] it was 52.2%; in [17], 88.9%; in assay [18], 38.5%; in assay [19], 34.5%.
Regarding `C#Cc1nc(C2=C(C)/C(=N/OCc3ccccc3)CC2)cs1`, the growth is 92.6% in assay [1]; 55.6% in assay [2]; 39.6% in assay [3]; -79.2% (active) in assay [4]; -56.9% (active) in [5]; 84.5% in [6]. Further, the growth is -95.7% (active) in [7]; 83.5% in assay [8]; 88.5% in assay [9]; 75.5% in assay [10]; -44% (active) in [11]; -39.2% (active) in assay [12]. The growth was 33.6% in assay [13]; 0.651% (active) in assay [14]; -84% (active) in [15]; -86.5% (active) in assay [16]; 84.4% in assay [17]; 75.4% in assay [18]. The growth in assay [19] is 53.4%.
For `COc1ccc(/C=C2\SC(=Nc3cc(C)[nH]n3)NC2=O)cc1`, the growth in [1] is 91.9%; in [2], 85.2%; in [3], 102%; in assay [4], 68.5%; in [5], 97.4%; in [6] it was 102%. Moreover, the growth in [7] was 99.8%; in assay [8], 90.8%; in [9], 101%; in [10] it was 101%; in assay [11], 89.6%; in assay [12], 95.4%. Also, the growth in assay [13] was 80.7%; in [14] it was 95.8%; in assay [15] it was 86.3%; in [16], 95.8%; in assay [17] it was 98.7%; in assay [18], 98.1%. Moreover, in assay [19], the growth is 84.2%.
For the compound `N/C(=N\c1nc2c(Cl)cc(Cl)cc2s1)C(Cl)(Cl)Cl`, the growth in assay [1] is -55.6% (active); in assay [2] it was 20.1%; in [3] it was -1.22% (active); in [4], 46.4%; in assay [5], 82.4%; in [6] it was -12.9% (active). In addition, the growth was 85.4% in assay [7]; -16% (active) in assay [8]; -27.8% (active) in assay [9]; 71.3% in assay [10]; 91.7% in assay [11]; 38.4% in [12]. Moreover, the growth was 53.7% in assay [13]; 75.7% in assay [14]; 11.3% in assay [15]; 44.5% in assay [16]; 78.1% in assay [17]; 93.3% in [18]. Further, in [19], the growth is 57.5%.
Take `CC(=O)Oc1ccccc1C(=O)Nc1ccc(C(=O)/C=C/c2cccs2)cc1`: the growth was 106% in assay [1]; 101% in [2]; 116% in [3]; 108% in assay [4]; 102% in [5]; 104% in assay [6]. The growth in assay [7] was 88.7%; in assay [9], 113%; in [10] it was 101%; in assay [11] it was 104%; in [12], 113%; in assay [13], 126%. The growth in [14] is 107%; in assay [15], 99.1%; in [16], 107%; in [17], 113%; in assay [18] it was 107%; in assay [19] it was 96.7%.
Consider `O=C(CSc1nccc(=O)[nH]1)Nc1ccc(-c2nc3ccccc3[nH]2)cc1`, for which the growth is 98.2% in [1]; 94.3% in assay [2]; 110% in assay [3]; 103% in assay [4]; 104% in assay [5]; 110% in [6]. Also, the growth in assay [7] was 101%; in [8] it was 113%; in assay [9], 106%; in assay [10] it was 105%; in assay [11], 101%; in [12], 102%. Also, the growth in [13] was 128%; in assay [14], 115%; in [15], 115%; in assay [16] it was 98.9%; in assay [17], 108%; in assay [18], 110%. For the same compound, in assay [19], the growth was 108%.
